An excerpt weighted towards active compounds, which were near 7.3% of everything screened.
Tau ThT inhib – qHTS for Inhibitors of Tau Fibril Formation, Thioflavin T Binding | Potency, µM (series often up to 57.4 µM), for the others: at the top dose activity, negative = inhibition, hits mostly inhibitors | recombinant tau K18 P301L, heparin-induced fibrillization, ThT fluorescence | AID 1460, 2008 | 270,000 compounds, 2.1% hits | Microtubule-associated protein tau (Homo sapiens), P10636; note: nearly all actives have a fitted effect of over 55% in size
Target sequence (P10636 561-689 P618L limits assumed): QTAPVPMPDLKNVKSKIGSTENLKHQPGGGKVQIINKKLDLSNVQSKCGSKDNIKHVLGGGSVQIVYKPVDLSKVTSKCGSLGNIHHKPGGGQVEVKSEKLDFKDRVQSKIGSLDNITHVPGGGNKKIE
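Recombinant human tau K18 fragment […] carrying P301L, 15 uM unlabeled plus 0.24 uM Alexa 594-labeled, was fibrillized with 20 uM heparin in 100 mM sodium acetate pH 7 for 6 hr at 37 C; 30 uM ThT fluorescence read after 1 hr.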
VP16 counter – VP16 counterscreen qHTS for inhibitors of ROR gamma transcriptional activity. Potency, µM (series often up to 53.6 µM), for the others: top-dose activity, negative = inhibition, hits mostly inhibitors. Drosophila S2 Gal4-VP16 UAS-luciferase, luminescence, 20 h. 310,000 compounds, 3.5% hits;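 note: Gal4-VP16 expression switched on by copper sulfate through the metallothionein promoter; nearly all actives have a fitted effect of over 50% in size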
RORgamma inh – qHTS for inhibitors of ROR gamma transcriptional activity | Nuclear receptor ROR-gamma (Mus musculus), P51450 | Drosophila S2 Gal4-RORgamma UAS-luciferase reporter, 20 h | Potency, µM (titrated, usually from 53.6 µM), for the others: top-dose activity change, negative = inhibition, actives largely listed as inhibitors | 310,000 compounds, 5.4% hits; note: nearly all actives have a fitted effect of over 60% in size
Target sequence (P51450 whole entry, looked up, the tested form may be a part): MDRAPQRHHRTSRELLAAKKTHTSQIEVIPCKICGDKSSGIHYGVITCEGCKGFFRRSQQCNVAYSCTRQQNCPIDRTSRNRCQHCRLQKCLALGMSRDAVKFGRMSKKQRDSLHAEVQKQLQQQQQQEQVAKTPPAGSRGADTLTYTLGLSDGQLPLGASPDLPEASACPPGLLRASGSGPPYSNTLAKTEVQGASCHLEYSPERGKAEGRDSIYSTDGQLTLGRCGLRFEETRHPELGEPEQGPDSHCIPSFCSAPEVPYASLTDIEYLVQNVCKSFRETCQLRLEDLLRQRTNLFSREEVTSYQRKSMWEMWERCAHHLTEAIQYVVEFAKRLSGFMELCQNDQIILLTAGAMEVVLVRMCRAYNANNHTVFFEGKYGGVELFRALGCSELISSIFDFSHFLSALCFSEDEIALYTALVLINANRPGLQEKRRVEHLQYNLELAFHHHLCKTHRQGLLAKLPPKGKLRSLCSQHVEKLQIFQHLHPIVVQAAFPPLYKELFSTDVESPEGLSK
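Schneider cells (Drosophila), stable Gal4 DBD–ROR gamma + UAS-luc; 1 hr cmpd preincubation; Cu2+ induction 700 uM final; 20 hr ambient; luminescence.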
Tau fibril FP – qHTS for Inhibitors of Tau Fibril Formation, Fluorescence Polarization | Microtubule-associated protein tau (Homo sapiens), P10636 | K18 P301L tau heparin fibrillization, Alexa594 FP, 6 h | Potency, µM (doses to about 57.7 µM), inactives show at the highest dose activity, negative = inhibition, hits mostly inhibitors | 280,000 compounds, 0.39% hits; note: nearly all actives have a fitted effect of over 55% in size
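Recombinant K18 P301L […], labeled with Alexa 594 at 0.24 uM over 15 uM unlabeled; heparin inducer 20 uM final; 37 C, 6 hr; FP endpoint.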
Tau fluor counter – Counterscreen qHTS for Inhibitors of Tau Fibril Formation, Fluorescence Polarization; tau K18 P301L (four-repeat tau fragment) Alexa594 fluorescence, heparin fibrillization; Potency, µM (titrated, usually from 57.7 µM), for the others: at the highest dose activity change, negative = decrease; 280,000 compounds, 0.93% hits; note: nearly all actives have a fitted effect of over 55% in size
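Human K18 P301L tau (15 uM unlabeled plus 0.24 uM Alexa 594-labeled, final) in 100 mM sodium acetate pH 7 was mixed with compound and 20 uM heparin and incubated 6 hr at 37 C.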
Numbers without * were called inactive; u = inconclusive; x = no result given; [ ] = dose if it differs, or a comment. Calls come from the whole dose curve; as a rule, active = well fitted curve in the direction sought with a large enough effect; inconclusive = small, poorly fitted or top-dose-only effect, or another doubt; inactive = no such curve, though single readings can be large; an effect the other way counts as inactive or inconclusive. % is set by controls: 0 for no effect and ±100 for the full control effect; potency is the fitted concentration of half-maximal effect.

SMILES | Tau ThT inhib | VP16 counter | RORgamma inh | Tau fibril FP | Tau fluor counter
CCOc1ccc(-c2cn3ccccc3n2)cc1 | 7% | u | 6.3µM* | 3% | 5%
Cc1coc2c1C(=O)C(=O)c1c-2ccc2c(C)cccc12 | 2µM* | -19% | u | u | -28%
CCC1(C)Cc2nc(Cl)c(C#N)cc2CO1 (configuration not stated) | x | -4% | 4% | -3% | -6%
Cc1cccc(NC(=O)CSc2nc(=O)n(CCN3CCOCC3)c3c2CCC3)c1C | -4% | x | x | -10% | 1%
CCOC(=O)/C(=C/C=C1\Sc2ccccc2N1CC)C(C)=O | u | -4% | 16% | u | -23%
CCOc1ccccc1NC(=O)c1cnn2c(C(F)F)cc(-c3ccccc3)nc12 | u | x | x | -5% | -27%
CCN(CC)CCCn1c(=S)[nH]c2ccccc2c1=O | 4% | -3% | u | 2% | 6%
S=c1[nH]nc(COc2ccccc2)n1/N=C/c1ccncc1 | 3% | 3% | 10µM* | -1% | 8%
CCN(CC)c1ccc(/C=N/NC(=O)CN2CCCc3ccccc32)cc1 | u | u | u | 0% | u
Cc1ccc(C(C)NC(=S)NCc2ccc(F)cc2)c(C)c1 (configuration not stated) | x | 4.5µM* | 2.5µM* | x | x
CCOC(=O)c1ccc(Nc2nc3ccccc3nc2NS(=O)(=O)c2ccc(Cl)cc2)cc1 | -14% | x | x | 11% | -22%
O=C(NC1CCCc2ccccc21)c1ccc2c(c1)sc1nc(-c3ccccc3)cn12 (configuration not stated) | 0% | x | x | -4% | -5%
CCNC(=S)N/N=C(\C)c1cccc([N+](=O)[O-])c1 | -3% | 4.5µM* | 4µM* | 3% | 3%
Cc1ccccc1-n1ncc(C(C)NS(=O)(=O)c2sccc2C)c1C (configuration not stated) | x | 1% | -12% | x | x
CCCCn1cnc2cc(C)c(C)cc21 | -8% | u | 4µM* | -4% | 1%
N#Cc1ccc(CS(=O)(=O)c2nnnn2C2CCCCC2)cc1 | 0% | 2% | -10% | -1% | 0%
CCCN(CCC)CC(O)Cn1cc(/C=C/C(=O)c2ccc(C)cc2)c2ccccc21 (configuration not stated) | 18µM* | x | x | -12% | u
Cc1cc(C)cc(NC(=O)C2CCC(CNS(=O)(=O)c3ccc4c(c3)C(C)(C)C(=O)N4C)CC2)c1 (configuration not stated) | -9% | x | x | 9% | -14%
CCS(=O)(=O)N1CCc2cc(C(=O)N3CCN(c4ccccc4)CC3)ccc21 | -1% | x | x | 6% | 0%
COC(=O)CC1C(=O)NCCN1C(=O)c1cc(OC)c(OC)cc1OC (configuration not stated) | x | -6% | -6% | x | x
c1ccc(CN2CCN(c3nc(-c4ccccc4)nc(-n4ccnc4)n3)CC2)cc1 | u | u | 14µM* | u | -29%
Cc1ccc(NC(=O)c2cc(S(=O)(=O)N3CCc4ccccc43)ccc2F)cc1Cl | 5% | x | x | u | -27%
COc1ccccc1CNc1nc(-c2ccco2)nn1S(=O)(=O)c1ccc(C)cc1 | -3% | x | x | -18% | -29%
O=C(O)CO | x | -2% | 1% | x | x
S=C(NCc1ccc(Cl)cc1Cl)NC1CCCCC1 | 1% | 16µM* | 5.6µM* | -13% | u
SMILES | Tau ThT inhib | VP16 counter | RORgamma inh | Tau fibril FP | Tau fluor counter
CCCN(CCC)c1nc(-c2ccccn2)nc2ccccc12 | x | 5µM* | 3.5µM* | x | x
CC(C)c1ccc(NC(=O)CCS(=O)(=O)c2ccc3c(c2)CC(=O)N3C)cc1 | 12% | x | x | 4% | 6%
CCOc1ccc(C(=O)N2CC(=O)Nc3ccc(C)cc3C2c2ccc(F)cc2)cc1OCC (configuration not stated) | -11% | x | x | -15% | -17%
CCc1cc(C(=O)N=Nc2c(O)[nH]c3ccc([N+](=O)[O-])cc23)c2ccccc2n1 | 16µM* | -46% | 4%[10 µM] | 20% | u
CC(=O)NC1=C(N(C)C2CCS(=O)(=O)C2)C(=O)c2ccccc2C1=O (configuration not stated) | 25µM* | 7.9µM* | 2.5µM* | u | -22%
Cc1ccc2nc(/C(C#N)=C/c3cccc(Br)c3)[nH]c2c1 | 5µM* | x | x | -4% | u
O=C(COc1ccccc1)NNc1nc2c(F)cc(F)cc2s1 | -3% | 0% | 13µM* | 3% | -2%
CC(C)CSC1=NSC2=NC(=O)/C(=C\c3coc4ccccc4c3=O)C(=N)N12 | 28µM* | 2% | 16% | u | u
Cc1ccc2cccc(NS(=O)(=O)c3ccccc3)c2n1 | x | 1% | 26% | x | x
COc1cc(SC)ccc1C(=O)Nc1ccc(C)cc1C | u | 3% | 35% | -8% | 3%
CCc1nn(CC(=O)NC(C)c2ccccc2)c(=O)c2cc3sccc3n12 (configuration not stated) | 4% | x | x | -13% | 0%
CNC1=CN=C(c2ccccc2)c2cc(Cl)ccc2N1 | -4% | -1% | -15% | -13% | -10%
C=CCN(CC=C)c1cnn(-c2nc3ccccc3[nH]2)c(=O)c1Cl | 9% | -3% | 20% | 5% | 9%
Cc1ncc(CO)c(/C=N/NC(=S)Nc2ccc(Cl)c(Cl)c2)c1O | u | -11% | -38% | -3% | 25µM*[quencher]
Cc1ccc(N2C(=O)C(Cl)=C(Nc3c(C)n(C)n(-c4ccccc4)c3=O)C2=O)cc1 | 28µM* | u | 35% | u | -27%
C=CCOc1ccccc1/C=N/NC(=O)c1ccc(Cl)cc1Cl | -13% | 4% | u | -2% | -13%
CC1CCC2C(=O)OC(CN3C(=O)c4ccccc4C3=O)CN2C1c1ccc(Br)cc1 (configuration not stated) | -9%[11.5 µM] | 1%[10 µM] | -4%[10 µM] | -8%[11.6 µM] | -10%[11.6 µM]
COc1ccc(NCC(=O)Nc2ccc(Cl)cc2C)c(OC)c1 | 32µM* | -9% | 2% | -14% | u
CC1=Nc2ccccc2/C1=C/c1nc(-c2ccc(C)s2)oc1O | 2.8µM* | u | -2% | 4% | 5µM*[quencher]
Cc1ccc(-c2cc(-c3ccc(F)cc3)nc(N)c2C#N)o1 | u | -28% | 0% | -10% | -20%
COc1ccc(N=Nc2ccc(N)nc2N)cc1 | 2.5µM* | 1% | 1% | u | u
CCOC(=O)c1c(C)c(-c2ccccc2)n(CC(=O)NC2CCCCC2)c1C | -5% | x | x | 4% | -14%
COc1ccc(CCNC(=O)/C=C\c2ccccc2)cc1OC | u | -12% | 25% | -7% | -13%
COC(=O)C1=C(C(=O)OC)[C@@H]2Nc3ccccc3[C@@]23C[C@@H](C(=O)OC)N(S(=O)(=O)c2cccs2)C3=N1 | 2%[11.5 µM] | x | x | 0%[11.6 µM] | -7%[11.6 µM]
